According to PubChem BioAssay (NCATS):
Records with an inconclusive call do not appear. The source made the active and inactive calls. Unless noted, calls come from the whole dose curve; as a rule, active = well fitted curve in the direction sought with a large enough effect; inconclusive = small, poorly fitted or top-dose-only effect, or another doubt; inactive = no such curve, though single readings can be large; an effect the other way counts as inactive or inconclusive.

Legend:
[1] = target: Glucocorticoid receptor (Homo sapiens) (UniProt P04150); assay: GR-GFP Redistribution (AID 450;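 active = compounds whose dose series gives a full or clear partial fitted curve of increased nuclear translocation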; note: potency is the fitted concentration of half-maximal effect); settings: U2OS GR-GFP nuclear translocation, laser cytometry, 2 h
[2] = target: Glucocorticoid receptor (Homo sapiens) (UniProt P04150); assay: GR-EFC Redistribution (AID 451; calls by dose curve; note: potency is the fitted concentration of half-maximal effect); settings: CHO-K1 GR-EFC translocation, beta-gal luminescence, 2 h
Procedure, shortened: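 CHO-K1 cells stably expressing nuclear-localized β-gal enzyme acceptor and GR fused C-terminally to the enzyme donor fragment; ligand-driven nuclear translocation restores β-gal by complementation. Compounds titrated up to 46 uM final, 2 h at 37 °C; luminescence read.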

[3] = target: Mitogen-activated protein kinase 10 (Mus musculus) (UniProt Q61831); assay: JNK3 AlphaScreen Assay (AID 530; active = well fitted curve in either direction with a large enough effect, not every such curve was filed as active;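 note: kinase came from lysate of stimulated human HepG2 cells; signal reports phosphorylation of biotinylated GST-cJun 1-79 at Ser73 with 10 µM ATP; % is set by controls: 0 for no effect and ±100 for the full control effect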); settings: JNK3 lysate, c-Jun phosphorylation; series mostly up to 25.6 µM
Procedure, shortened: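 JNK3 came from HepG2 lysates pre-activated with IL-1beta and TNF-alpha and phosphorylated biotinylated GST-cJun (1-79) at 10 uM ATP, pH 7.6, room temperature. Compounds were titrated. AlphaScreen signal used anti-phospho-cJun (Ser73) antibody.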

[4] = qHTS Assay for Lipid Storage Modulators (AID 1519; calls by dose curve; for activity change, negative = inhibition: % is set by controls: 0 for no effect and ±100 for the full control effect); settings: Drosophila S3 cells, BODIPY lipid droplet/cell ratio, laser cytometry, cells loaded with oleic acid; for activity change, negative = inhibition: at 25.7 µM (top of the series)
Procedure, shortened: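 Cells seeded at 5,000 per well were treated with compounds over a concentration series and loaded with oleic acid (400 uM, as added). Lipid droplet fluorescence (488 nm excitation, 500-530 nm channel) was read by laser-scanning cytometry and normalized to 20 uM Triacsin C.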

[5] = target: ATP-dependent 6-phosphofructokinase (Trypanosoma brucei brucei) (UniProt O15648); assay: qHTS Assay to Find Inhibitors of T. brucei phosphofructokinase: hit validation (AID 492961);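 note: luminescence reports ADP formed as PFK phosphorylates fructose-6-phosphate with ATP; % is set by controls: 0 for no effect and ±100 for the full control effect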; settings: T. brucei PFK, ADP-Glo luminescence; series mostly up to 24.3 µM
Procedure, shortened: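 Percent activity derived from corrected luminescence, normalized between 0x and 1x enzyme controls, then fitted to concentration-response curves. Conditions: 1.25 nM PFK, 0.1 mM ATP, 0.5 mM F6P, 45 min RT.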

[6] = target: Ubiquitin carboxyl-terminal hydrolase 1 (Homo sapiens) (UniProt O94782); assay: Inhibitors of USP1/UAF1: Pilot qHTS (AID 504865); settings: purified USP1/UAF1, Ub-rhodamine cleavage fluorescence; series mostly up to 114 µM;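 note: rhodamine fluorescence freed from ubiquitin-rhodamine substrate followed over time; top concentration of the series differs between compounds; % is set by controls: 0 for no effect and ±100 for the full control effect; nearly all actives have a fitted effect of over 35% in size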
Procedure, shortened: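 USP1/UAF1 complex (1nM) preincubated with compound 15 min at room temperature, then Ub-Rho substrate (150nM final) added. Fluorescence read kinetically at 480/540 nm, 6 reads every 60 seconds. Buffer: 50mM HEPES pH 7.8, 0.5mM EDTA, 0.1 mg/ml BSA, 1mM TCEP, 0.01% Tween-20.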

[7] = qHTS profiling for inhibitors of Plasmodium falciparum proliferation (AID 504749);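 note: 0% = DMSO vehicle and full inhibition = artemisinin control; nearly all actives have a fitted effect of over 60% in size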; settings: P. falciparum in erythrocytes, SYBR Green DNA, 72 h
Procedure, shortened: (§1)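 P. falciparum-infected erythrocytes (0.3% parasitemia, 2.5% hematocrit final) were exposed to compounds for 72 h at 37 C in 5% CO2, then lysed with SYBR Green buffer overnight at room temperature; parasite DNA fluorescence was normalized to artemisinin and DMSO controls.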

3D7 = assay: as above; settings: P. falciparum in erythrocytes, SYBR Green DNA, 72 h; series mostly up to 12.8 µM
Procedure, shortened: as §1

AS120 = assay: as above; settings: P. falciparum in erythrocytes, SYBR Green DNA, 72 h; series mostly up to 12.8 µM
Procedure, shortened: as §1

C2A = assay: as above; settings: P. falciparum in erythrocytes, SYBR Green DNA, 72 h; series mostly up to 12.8 µM
Procedure, shortened: as §1

CP217 = assay: as above; settings: P. falciparum in erythrocytes, SYBR Green DNA, 72 h; series mostly up to 12.8 µM
Procedure, shortened: as §1

CP238 = assay: as above; settings: P. falciparum in erythrocytes, SYBR Green DNA, 72 h; series mostly up to 12.8 µM
Procedure, shortened: as §1

CP252 = assay: as above; settings: P. falciparum in erythrocytes, SYBR Green DNA, 72 h; series mostly up to 12.8 µM
Procedure, shortened: as §1

CP262 = assay: as above; settings: P. falciparum in erythrocytes, SYBR Green DNA, 72 h; series mostly up to 12.8 µM
Procedure, shortened: as §1

CP269 = assay: as above; settings: P. falciparum in erythrocytes, SYBR Green DNA, 72 h; series mostly up to 12.8 µM
Procedure, shortened: as §1

CP297 = assay: as above; settings: P. falciparum in erythrocytes, SYBR Green DNA, 72 h; series mostly up to 12.8 µM
Procedure, shortened: as §1

ECU = assay: as above; settings: P. falciparum in erythrocytes, SYBR Green DNA, 72 h; series mostly up to 12.8 µM
Procedure, shortened: as §1

PAD = assay: as above; settings: P. falciparum in erythrocytes, SYBR Green DNA, 72 h; series mostly up to 12.8 µM
Procedure, shortened: as §1

SC27B = assay: as above; settings: P. falciparum in erythrocytes, SYBR Green DNA, 72 h; series mostly up to 12.8 µM
Procedure, shortened: as §1

CP237 = assay: as above; settings: P. falciparum in erythrocytes, SYBR Green DNA, 72 h; series mostly up to 12.8 µM
Procedure, shortened: as §1

[8] = measured here: cell count channel max response
[9] = measured here: lipid channel max response
[10] = at 12.8 µM (top of the series), parasite line A
[11] = at 12.8 µM (top of the series), parasite line B

ATP-dependent 6-phosphofructokinase (Trypanosoma brucei brucei), sequence (O15648 whole entry, looked up): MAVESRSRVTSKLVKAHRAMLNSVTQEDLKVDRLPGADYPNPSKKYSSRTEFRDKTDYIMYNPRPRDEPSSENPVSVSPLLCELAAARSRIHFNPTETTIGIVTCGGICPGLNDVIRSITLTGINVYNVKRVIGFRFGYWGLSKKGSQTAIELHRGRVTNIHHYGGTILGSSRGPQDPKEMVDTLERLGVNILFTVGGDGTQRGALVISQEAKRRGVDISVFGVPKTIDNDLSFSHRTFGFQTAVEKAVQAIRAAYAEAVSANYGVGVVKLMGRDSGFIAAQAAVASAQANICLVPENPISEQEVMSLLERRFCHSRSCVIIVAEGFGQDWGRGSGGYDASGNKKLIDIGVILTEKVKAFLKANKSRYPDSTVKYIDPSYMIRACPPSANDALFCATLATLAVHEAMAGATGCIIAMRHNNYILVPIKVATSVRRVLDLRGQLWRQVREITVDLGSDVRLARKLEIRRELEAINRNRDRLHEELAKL
Ubiquitin carboxyl-terminal hydrolase 1 (Homo sapiens), sequence (O94782 whole entry, looked up): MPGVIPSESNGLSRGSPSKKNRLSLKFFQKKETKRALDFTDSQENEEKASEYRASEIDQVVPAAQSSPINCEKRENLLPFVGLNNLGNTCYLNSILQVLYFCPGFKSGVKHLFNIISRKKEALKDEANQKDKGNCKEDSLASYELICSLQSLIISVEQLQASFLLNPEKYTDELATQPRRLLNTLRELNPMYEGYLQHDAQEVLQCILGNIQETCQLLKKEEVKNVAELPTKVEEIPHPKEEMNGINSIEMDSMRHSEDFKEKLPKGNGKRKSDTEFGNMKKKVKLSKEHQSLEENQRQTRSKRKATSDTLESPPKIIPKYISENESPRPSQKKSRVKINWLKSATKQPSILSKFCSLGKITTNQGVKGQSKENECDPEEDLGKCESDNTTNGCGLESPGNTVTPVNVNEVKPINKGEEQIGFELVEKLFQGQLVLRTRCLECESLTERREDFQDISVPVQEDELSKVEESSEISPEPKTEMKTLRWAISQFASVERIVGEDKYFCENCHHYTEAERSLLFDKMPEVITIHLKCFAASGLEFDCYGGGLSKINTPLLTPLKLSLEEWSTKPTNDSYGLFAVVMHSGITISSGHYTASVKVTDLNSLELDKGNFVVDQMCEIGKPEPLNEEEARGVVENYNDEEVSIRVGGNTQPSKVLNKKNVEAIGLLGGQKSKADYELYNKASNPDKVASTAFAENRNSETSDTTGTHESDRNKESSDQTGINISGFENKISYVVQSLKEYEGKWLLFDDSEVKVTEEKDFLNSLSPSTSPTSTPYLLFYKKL
Glucocorticoid receptor (Homo sapiens), sequence (P04150 whole entry, looked up, the tested form may be a part): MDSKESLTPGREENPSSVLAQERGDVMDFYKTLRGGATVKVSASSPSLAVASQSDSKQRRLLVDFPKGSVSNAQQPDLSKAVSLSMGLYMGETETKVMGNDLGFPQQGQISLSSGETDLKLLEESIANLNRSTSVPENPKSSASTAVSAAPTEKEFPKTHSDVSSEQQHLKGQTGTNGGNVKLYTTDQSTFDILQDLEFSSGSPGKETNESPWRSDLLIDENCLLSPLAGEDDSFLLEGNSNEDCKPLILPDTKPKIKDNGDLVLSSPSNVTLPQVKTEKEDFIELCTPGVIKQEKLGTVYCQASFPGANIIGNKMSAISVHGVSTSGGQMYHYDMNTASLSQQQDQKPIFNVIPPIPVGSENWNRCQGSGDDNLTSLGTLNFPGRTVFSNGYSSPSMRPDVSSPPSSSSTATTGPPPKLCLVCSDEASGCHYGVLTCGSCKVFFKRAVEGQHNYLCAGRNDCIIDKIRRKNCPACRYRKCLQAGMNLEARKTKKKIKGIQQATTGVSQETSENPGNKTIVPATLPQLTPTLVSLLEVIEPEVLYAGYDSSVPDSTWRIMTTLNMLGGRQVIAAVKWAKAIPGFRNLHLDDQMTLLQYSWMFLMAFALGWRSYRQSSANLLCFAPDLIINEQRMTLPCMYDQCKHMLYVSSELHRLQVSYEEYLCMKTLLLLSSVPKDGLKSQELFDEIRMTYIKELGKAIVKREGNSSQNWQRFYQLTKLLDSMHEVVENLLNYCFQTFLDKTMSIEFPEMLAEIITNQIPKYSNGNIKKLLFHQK

CC[C@](C)(CN(C)C)OC(=O)c1ccccc1
inactive: Potency [1] > 20.6 µM | Potency [2] > 20.6 µM | Potency [3] | activity change, negative = inhibition [4] -5.12% | outcome [5] | Potency [6] | activity, negative = inhibition [7, 10] 5.48% | activity, negative = inhibition [7, 11] 4.88% | Potency (3D7) | Potency (AS120) | Potency (C2A) | Potency (CP217) | Potency (CP238) | Potency (CP252) | Potency (CP262) | Potency (CP269) | Potency (CP297) | Potency (ECU) | Potency (PAD) | Potency (SC27B)
-9.58%: max response [4, 8]
-16.2%: max response [4, 9]

O=C1CN(/N=C\c2ccc([N+](=O)[O-])o2)C(=O)N1
0.924%: max response [4, 9]
inactive: Potency [1] > 20.6 µM | Potency [2] > 20.6 µM | Potency [3] | activity change, negative = inhibition [4] 1.21% | Potency [6]
3.28%: max response [4, 8]

CC(=O)O[C@H]1C[C@H]2CC[C@@H]3[C@@H](CC[C@]4(C)[C@H](OC(C)=O)[C@H]([N+]5(C)CCCCC5)C[C@@H]34)[C@]2(C)C[C@H]1[N+]1(C)CCCCC1
-5.07%: max response [4, 9]
inactive: Potency [1] > 20.6 µM | Potency [2] > 20.6 µM | Potency [3] | activity change, negative = inhibition [4] -3.97%
0.133%: max response [4, 8]

CCN(CCCCOC(=O)c1ccc(OC)c(OC)c1)[C@@H](C)Cc1ccc(OC)cc1
-6.28%: max response [4, 9]
inactive: Potency [1] > 20.6 µM | Potency [2] > 20.6 µM | Potency [3] | activity change, negative = inhibition [4] -1.1% | outcome [5] | Potency [6] | activity, negative = inhibition [7, 10] -10.8% | activity, negative = inhibition [7, 11] -8.1% | Potency (3D7) | Potency (AS120) | Potency (C2A) | Potency (CP217) | Potency (CP237) | Potency (CP238) | Potency (CP252) | Potency (CP297) | Potency (ECU) | Potency (PAD) | Potency (SC27B)
-7.41%: max response [4, 8]

COc1cc2nc(N3CCN(C(=O)[C@@H]4CCCO4)CC3)nc(N)c2cc1OC
inactive: Potency [1] > 20.6 µM | Potency [2] > 20.6 µM | Potency [3] | activity change, negative = inhibition [4] 2.61% | outcome [5] | Potency [6] | activity, negative = inhibition ([7]; at 28.7 µM (top of the series), parasite line A) 10.8% | activity, negative = inhibition ([7]; at 28.7 µM (top of the series), parasite line B) 8.54% | Potency (3D7) | Potency (AS120) | Potency (C2A) | Potency (CP217) | Potency (CP237) | Potency (CP238) | Potency (CP252) | Potency (CP262) | Potency (CP269) | Potency (CP297) | Potency (ECU) | Potency (PAD) | Potency (SC27B)
-0.955%: max response [4, 9]
-3.95%: max response [4, 8]

Cc1onc(-c2c(F)cccc2Cl)c1C(=O)N[C@H]1C(=O)N2[C@H]1SC(C)(C)[C@H]2C(=O)O
-8.13%: max response [4, 8]
inactive: Potency [1] > 20.6 µM | Potency [2] > 20.6 µM | Potency [3] | activity change, negative = inhibition [4] -2.99% | Potency [6]
-7.5%: max response [4, 9]

C[C@@H]1O[C@H](O[C@@H]2[C@H](C)O[C@H](O[C@@H]3[C@H](C)O[C@H](O[C@H]4CC[C@]5(C)[C@@H](CC[C@@H]6[C@H]5C[C@@H](O)[C@]5(C)[C@@H](C7=CC(=O)OC7)CC[C@]65O)C4)C[C@@H]3O)C[C@@H]2O)C[C@H](O)[C@@H]1O
2.04%: max response [4, 8]
inactive: Potency [1] > 20.6 µM | Potency [2] > 20.6 µM | Potency [3] | activity change, negative = inhibition [4] 0.916% | Potency [6]
1.22%: max response [4, 9]

C[C@@H](CN1c2ccccc2Sc2ccccc21)N(C)C
-10.2%: max response [4, 8]
inactive: Potency [3] | activity change, negative = inhibition [4] -3.2% | Potency [6]
-13.4%: max response [4, 9]
